Bioassay records deposited in PubChem by National Center for Advancing Translational Sciences (NCATS).
TRPML1 ag: qHTS for Agonists of the Human Mucolipin Transient Receptor Potential 1 (TRPML1); hit rate 0.12% among 410,000; AID 624414, 2012; Mucolipin-1 (Homo sapiens), Q9GZU1; TRPML1-expressing cells, Ca2+ dye fluorescence, FDSS; activation, % (test concentration not listed); in the data active = activation above about 50%; inconclusive = mostly about 30% to 49%; also: 0% is about no effect
Target sequence (Q9GZU1 whole entry, looked up): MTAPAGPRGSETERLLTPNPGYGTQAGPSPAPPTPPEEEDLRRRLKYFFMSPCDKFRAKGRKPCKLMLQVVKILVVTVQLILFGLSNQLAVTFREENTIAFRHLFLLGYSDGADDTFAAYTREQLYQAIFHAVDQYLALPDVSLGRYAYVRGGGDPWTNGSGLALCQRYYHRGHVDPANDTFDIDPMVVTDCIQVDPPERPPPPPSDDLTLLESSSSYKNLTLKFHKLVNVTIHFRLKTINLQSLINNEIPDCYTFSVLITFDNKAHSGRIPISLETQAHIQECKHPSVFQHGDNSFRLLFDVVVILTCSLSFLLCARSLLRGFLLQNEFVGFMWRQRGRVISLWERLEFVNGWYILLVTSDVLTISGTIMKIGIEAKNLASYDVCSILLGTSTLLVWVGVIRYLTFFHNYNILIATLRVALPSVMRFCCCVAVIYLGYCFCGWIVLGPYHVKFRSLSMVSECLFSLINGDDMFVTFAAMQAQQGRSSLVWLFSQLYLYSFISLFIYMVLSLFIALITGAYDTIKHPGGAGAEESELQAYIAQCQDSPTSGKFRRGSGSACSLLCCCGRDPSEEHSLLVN
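Tet-induced TRPML1-DL cells, 1,500 per well, cultured overnight, were loaded with a no-wash Ca2+ dye for 45–90 min. Calcium fluorescence was recorded on the FDSS for 110 s after compound addition, before the EC80 agonist (4 uM 54-4) was added.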
TRPV1 potentiator: HTS Assay for Compounds that Act as Potentiators of the Vanilloid Receptor 1 | Transient receptor potential cation channel subfamily V member 1 (Homo sapiens), Q8NER1 | TRPV1-expressing cells, Fluo-8 calcium influx, capsaicin EC20 potentiation | potentiation, % at 8.33 µM | hit rate 0.02% among 320,000; in the data active = potentiation above about 80%; inconclusive = between about 30% and that limit; also: 0% is about no effect
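TRPV1-expressing cells were cultured overnight at 35.5C and loaded with Fluo-8 calcium dye for 40 to 90 min at room temperature. After a 10 s baseline, compound was added and calcium influx was read kinetically for 3 min (ex 480/em 520 nm).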
TRHR enhancer: qHTS for Small Molecule Agonists and Allosteric Enhancers of Human TRH Receptor: Primary Screen for Enhancers; enhancement, % at 2 µM; hit rate 0.66% among 360,000; Thyrotropin-releasing hormone receptor (Homo sapiens), P34981; TRHR cells, fluo-8 calcium fluorescence, EC20 TRH enhancement; in the data active = enhancement above about 30%; also: 0% is about no effect
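Enhancer read-out: after compound pinning and an initial kinetic agonist-mode read, an EC20 of TRH (10 nM final) was injected and fluo-8 calcium signal (Ex 480/Em 530) followed at 1 s/cycle for 100 cycles in TRHR-expressing cells.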
TRHR ag: qHTS for Small Molecule Agonists and Allosteric Enhancers of Human TRH Receptor: Primary Screen for Agonists | TRHR cells, calcium flux fluo-8, FDSS agonist mode | activation, % at 2 µM | hit rate 0.18% among 360,000 | Thyrotropin-releasing hormone receptor (Homo sapiens), P34981; in the data active = activation above about 30%; also: 0% is about no effect
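In this calcium-flux screen, cells bearing human TRHR are dye-loaded with fluo-8, baselined for 10 cycles, then exposed to library compounds; positive kinetic calcium responses during the agonist phase mark hits, with TRH as control.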
TRPML1 inh: qHTS for Inhibitors of the Human Mucolipin Transient Receptor Potential 1 (TRPML1). Mucolipin-1 (Homo sapiens), Q9GZU1. TRPML1-inducible cells, Ca2+ dye fluorescence, FDSS; hits give low values; inhibition of EC80 agonist-evoked calcium signal. activity change, negative = inhibition, % (test concentration not listed). hit rate 0.02% among 390,000; in the data active = activity change below about -50%; inconclusive = between about -30% and that limit;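 also: stimulus is agonist 54-4 at its EC80 concentration; % is scaled to controls: 0 for no effect and ±100 for the full control effect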
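Tet-induced TRPML1-DL cells loaded with Ca8 no-wash calcium dye were read kinetically on FDSS. Compound addition was followed by EC80 agonist 54-4 (4 uM final); inhibition was read over 110 s.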
TRPV1 agonist: HTS Assay for Compounds that Act as Agonists of the Vanilloid Receptor 1. TRPV1-expressing cells, Fluo-8 calcium influx, agonist mode. Transient receptor potential cation channel subfamily V member 1 (Homo sapiens), Q8NER1. activation, % at 8.33 µM. hit rate 0.19% among 320,000. AID 540275, 2011; in the data active = activation above about 80%; inconclusive = between about 30% and that limit; also: 0% is about no effect
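Fluo-8 calcium influx in TRPV1-expressing cells, kinetic read (ex 480/em 520 nm). Compound added and read 3 min for agonist activity, followed by capsaicin at EC20 final and 2 min further read for enhancement.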
Starred values were filed as active, the others as inactive; ? = inconclusive; . = no result given. Shown are actives, neighbours in structure and some others; about 0.99% of the full set was active somewhere.

SMILES	TRPML1 ag	TRPV1 potentiator	TRHR enhancer	TRHR ag	TRPML1 inh	TRPV1 agonist
Cc1ccc(Cn2c(C)c(CNCc3ccccc3F)c(C(=O)O)c2C)cc1	0	.	1	0	0	.
O=C(C[n+]1ccccc1)c1ccc(I)cc1	0	.	.	.	.	.
O=C1CCCc2ccccc2N1Cc1cccc(F)c1	-1	0	34*	-2	3	4
O=C(Nc1cccc(S(=O)(=O)N2CCCCC2)c1)c1ccc2ncsc2c1	1	-16	11	1	37	85*
COc1cccc(/C=C(\CC(=O)O)c2nc3ccccc3s2)c1	0	11	34*	0	-24	3
Cc1cc(N2CCCC2)nc(-c2ccccc2O)n1	0	?	10	0	-1	-3
CSCCNC(=O)c1ccc2nc(C3CCCCC3)oc2c1	-1	1	3	0	22	92*
O=C(Nc1ccc(F)cc1)c1oc2ccccc2c1NC(=O)C1CC1	2	-11	0	0	9	82*
Cc1ccc(NC(=O)c2cc3c(s2)CCCC3)cc1	1	-12	1	-1	0	84*
O=C(CNC(=O)c1ccccc1)OC(C(=O)Nc1ccc2c(c1)OCO2)c1ccccc1 (configuration not stated)	.	.	-1	-1	.	.
CC(Sc1nnc(-c2cccnc2)n1-c1ccccc1F)C(=O)N1CCCc2ccccc21 (configuration not stated)	.	-2	37*	0	.	7
COc1ccc(NC(=O)c2c(-c3ccc(C)cc3)nnc3ccccc23)c(OC)c1	0	.	4	0	-19	.
O=C(c1ccc(-c2cccc(C(F)(F)F)c2)o1)N1CCOCC1	2	-18	9	-2	6	86*
O=C(COc1ccc(Br)cc1Cl)Nc1ncn[nH]1	-1	.	0	-1	11	.
O=C(NCCc1ccc(Cl)cc1)c1ccc2c(c1)N(Cc1ccccc1)C(=O)CS2	0	.	7	0	-19	.
COc1ccc2nc(NC(=O)c3ccc(-n4nc(C)cc4C)cc3)sc2c1	68*	-5	0	-1	9	-4
O=[N+]([O-])c1ccc(-n2nnnc2-c2ccccc2)c([N+](=O)[O-])c1	0	7	-5	0	-7	-1
COc1cccc(CNC(=O)c2ccncc2)c1	1	-11	32*	0	-3	1
COc1ccc(CN(CCCN)c2ccc(Br)cn2)cc1	1	.	.	.	.	.
CCCOc1cccc(OCCSc2nc(C)cc(=O)[nH]2)c1	2	-3	-4	0	44	82*
CCCc1cc(C(=O)OC)c(NC(=O)CCCC(=O)O)s1	0	9	36*	0	13	1
CCOc1ccccc1CNc1nc2ccccc2n1C	-1	84*	-4	-1	6	6
COc1ccc(OC)c(N=CC2=C(O)CC(C)(C)CC2=O)c1	0	0	6	0	-1	-2
CC(C)(C)c1ccc(OCCNC(=O)Cc2ccc(F)cc2)cc1	0	9	-2	0	-13	91*
CC(C)(O)C#Cc1ccc(C(=O)N2CCN(c3ccc([N+](=O)[O-])cc3)CC2)cc1	0	-10	-4	0	-22	0
SMILES	TRPML1 ag	TRPV1 potentiator	TRHR enhancer	TRHR ag	TRPML1 inh	TRPV1 agonist
CCSc1ncc(Cl)c(C(=O)Nc2c(C(=O)Nc3ccccc3)oc3ccccc23)n1	0	.	3	0	11	.
Cc1cccc(C)c1OCCN1C(=O)NC(C)(c2ccccc2)C1=O (configuration not stated)	-1	-2	40*	1	42	10
C/C(=C\C=C(C#N)C#N)c1cc(C#N)c(N)o1	54*	2	-6	11	3	10
Cc1ccc(-c2noc(-c3ccccc3OCC(=O)Nc3ccccc3[N+](=O)[O-])n2)cc1	0	.	-2	0	-3	.
CC(=O)c1ccc(N2CCN(C(=O)Nc3ccc(C)cc3)CC2)cc1	2	0	8	-1	-24	94*
Cn1c2c(c3cnc4cc(Cl)ccc4c31)CN(Cc1ccc(Cl)cc1)CC2	0	.	.	.	.	.
COc1ccc(-c2c(C)nn3c(C(F)(F)F)cc(C)nc23)cc1OC	0	.	0	1	-2	.
Cc1ccnc(NC(=O)c2c(C)oc3ncn(CC(C)C)c(=O)c23)c1	0	.	-9	0	21	.
CC(C)(C)n1ncc2c(=O)n(Cc3ccc(Cl)c(SC(F)(F)F)c3)cnc21	2	.	.	.	63	.
O=C(CCC(=O)N1CCCC(Nc2ccccc2)C1)c1ccc(F)cc1 (configuration not stated)	-1	-5	-6	0	2	86*
CCC(=O)N1CCc2cc(S(=O)(=O)NC(CC(C)C)C(=O)NCc3cccc(OC)c3)ccc21 (configuration not stated)	1	.	-7	-1	2	.
C=C(Br)COC(c1ccco1)[C@H](Cc1ccccc1)NC(=O)OC(C)(C)C (some centres not stated)	3	.	.	.	.	.
Cc1cccc(OCCCCn2c(C3CC(=O)N(c4ccccc4Cl)C3)nc3ccccc32)c1 (configuration not stated)	-1	.	33*	1	3	.
CC(C)(C)n1nnnc1C(c1ccccc1)N1CCN(c2ncc(C(F)(F)F)cc2Cl)CC1 (configuration not stated)	57*	.	.	.	.	.
COc1ccc(S(=O)(=O)N2CCCCC2C(=O)O)cc1OC (configuration not stated)	0	?	33*	0	18	0
O=C(NCC1(c2ccccc2)CCCC1)c1ccc(Br)o1	70*	-16	13	0	-16	?
COCCNC(=O)CCCn1c(SCC(=O)c2ccc(Br)cc2)nc2c(sc3ccccc32)c1=O	0	.	1	0	8	.
COc1ccc(OC)c(/C=C/c2cc3ccccc3c[n+]2C)c1	0	.	.	.	.	.
CCN1CCN(c2ccc(S(=O)(=O)N3CCCCC3)cc2NC(=O)/C=C/c2cc(OC)ccc2OC)CC1	0	11	30*	1	2	2
